# Unmarked numbers belong to inactive results.
# Experiments:
# Experiment in all cases: log2 ratio of Biotin-Ahx-Ub-VS probe labelling (fragment/DMSO); higher = less target engagement (more negative = stronger competition), active = hit call of the paper (q ≤ 0.05, log2 ratio ≤ -1)
# Conditions in all cases: compound concentration: 200 uM; treatment time: 3 h
# [1] = molecular target: T1, OTUD6B (UniProt Q8N6M0)
# T1 sequence (whole entry): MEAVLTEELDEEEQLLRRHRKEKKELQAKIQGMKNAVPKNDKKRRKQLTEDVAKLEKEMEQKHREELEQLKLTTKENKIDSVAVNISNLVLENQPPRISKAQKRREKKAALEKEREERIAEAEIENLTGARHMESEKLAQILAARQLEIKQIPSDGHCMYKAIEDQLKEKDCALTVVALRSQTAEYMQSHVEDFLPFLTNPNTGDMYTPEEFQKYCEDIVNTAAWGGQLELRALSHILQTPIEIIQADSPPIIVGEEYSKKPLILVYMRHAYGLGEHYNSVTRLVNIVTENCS
# How it was run: (§1)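 HEK293T lysate (495 µg per sample, in Tris/CHAPS/IGEPAL buffer with protease inhibitors) was treated in triplicate with fragment at 200 µM or with DMSO for 3 h. It was then treated with Biotin-Ahx-Ub-VS (0.5 µM final) for 1 h. Labelled DUBs were NeutrAvidin-enriched, digested with LysC and trypsin, and run by diaPASEF LC-MS/MS. Spectronaut label-free quantities were global-median-normalised. Values are average log2 ratios fragment/DMSO by unpaired t-test, using proteins with ≥2 unique peptides.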
# [2] = molecular target: T2, OTUD7B (UniProt Q6GQQ9)
# T2 sequence (whole entry): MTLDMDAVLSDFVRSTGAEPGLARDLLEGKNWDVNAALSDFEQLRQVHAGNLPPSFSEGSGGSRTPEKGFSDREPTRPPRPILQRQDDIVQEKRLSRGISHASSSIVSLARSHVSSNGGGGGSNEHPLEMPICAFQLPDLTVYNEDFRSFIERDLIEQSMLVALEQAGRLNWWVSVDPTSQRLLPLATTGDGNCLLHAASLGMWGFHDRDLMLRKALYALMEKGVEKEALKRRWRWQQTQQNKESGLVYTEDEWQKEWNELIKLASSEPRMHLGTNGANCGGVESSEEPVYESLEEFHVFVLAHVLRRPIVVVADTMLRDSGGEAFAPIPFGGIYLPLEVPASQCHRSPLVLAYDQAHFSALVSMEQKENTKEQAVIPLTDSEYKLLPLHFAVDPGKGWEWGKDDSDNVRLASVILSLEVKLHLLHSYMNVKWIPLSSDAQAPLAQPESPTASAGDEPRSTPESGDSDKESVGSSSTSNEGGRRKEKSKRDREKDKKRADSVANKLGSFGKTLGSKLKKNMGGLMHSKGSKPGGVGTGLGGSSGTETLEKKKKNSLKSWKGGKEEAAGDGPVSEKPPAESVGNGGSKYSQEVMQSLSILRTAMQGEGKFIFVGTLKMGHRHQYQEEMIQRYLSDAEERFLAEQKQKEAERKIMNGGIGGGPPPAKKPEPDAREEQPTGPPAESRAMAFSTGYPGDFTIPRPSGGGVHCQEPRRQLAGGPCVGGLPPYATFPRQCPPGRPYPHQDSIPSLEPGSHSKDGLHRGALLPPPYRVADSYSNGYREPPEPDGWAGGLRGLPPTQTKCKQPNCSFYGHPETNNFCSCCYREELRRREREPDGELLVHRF
# How it was run: as §1
# [3] = molecular target: PRPF8 (UniProt Q6P2Q9)
# How it was run: as §1
# [4] = molecular target: T3, PSMD7 (UniProt P51665)
# T3 sequence (whole entry): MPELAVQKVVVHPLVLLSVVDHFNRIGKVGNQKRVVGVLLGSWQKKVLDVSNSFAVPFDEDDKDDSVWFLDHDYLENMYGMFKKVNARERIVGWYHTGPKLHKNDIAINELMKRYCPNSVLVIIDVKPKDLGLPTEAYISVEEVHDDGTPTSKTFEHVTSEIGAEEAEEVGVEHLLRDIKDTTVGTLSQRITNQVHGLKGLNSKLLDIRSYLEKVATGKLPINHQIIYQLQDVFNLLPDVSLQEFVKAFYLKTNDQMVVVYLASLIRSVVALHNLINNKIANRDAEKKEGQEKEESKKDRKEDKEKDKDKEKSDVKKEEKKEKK
# How it was run: as §1
# [5] = molecular target: UCHL1 (UniProt P09936)
# How it was run: as §1
# [6] = molecular target: T4, UCHL3 (UniProt P15374)
# T4 sequence (whole entry): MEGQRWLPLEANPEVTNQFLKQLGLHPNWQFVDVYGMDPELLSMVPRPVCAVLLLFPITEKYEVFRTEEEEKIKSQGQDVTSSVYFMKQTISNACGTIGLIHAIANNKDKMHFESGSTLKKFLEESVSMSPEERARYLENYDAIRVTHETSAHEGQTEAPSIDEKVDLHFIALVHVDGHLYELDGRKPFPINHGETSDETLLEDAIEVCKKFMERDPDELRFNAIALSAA
# How it was run: as §1
# [7] = molecular target: T5, UCHL5 (UniProt Q9Y5K5)
# T5 sequence (whole entry): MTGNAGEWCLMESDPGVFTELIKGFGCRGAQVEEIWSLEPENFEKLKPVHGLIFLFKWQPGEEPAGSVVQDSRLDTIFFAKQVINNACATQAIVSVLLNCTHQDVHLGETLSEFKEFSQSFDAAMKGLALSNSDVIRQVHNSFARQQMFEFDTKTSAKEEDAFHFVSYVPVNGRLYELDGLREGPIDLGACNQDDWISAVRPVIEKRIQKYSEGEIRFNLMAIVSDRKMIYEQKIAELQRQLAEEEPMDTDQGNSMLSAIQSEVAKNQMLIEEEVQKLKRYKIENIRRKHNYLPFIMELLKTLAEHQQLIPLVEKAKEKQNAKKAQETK
# How it was run: as §1
# [8] = molecular target: USP10 (UniProt Q14694)
# How it was run: as §1
# [9] = molecular target: T6, USP15 (UniProt Q9Y4E8)
# T6 sequence (whole entry): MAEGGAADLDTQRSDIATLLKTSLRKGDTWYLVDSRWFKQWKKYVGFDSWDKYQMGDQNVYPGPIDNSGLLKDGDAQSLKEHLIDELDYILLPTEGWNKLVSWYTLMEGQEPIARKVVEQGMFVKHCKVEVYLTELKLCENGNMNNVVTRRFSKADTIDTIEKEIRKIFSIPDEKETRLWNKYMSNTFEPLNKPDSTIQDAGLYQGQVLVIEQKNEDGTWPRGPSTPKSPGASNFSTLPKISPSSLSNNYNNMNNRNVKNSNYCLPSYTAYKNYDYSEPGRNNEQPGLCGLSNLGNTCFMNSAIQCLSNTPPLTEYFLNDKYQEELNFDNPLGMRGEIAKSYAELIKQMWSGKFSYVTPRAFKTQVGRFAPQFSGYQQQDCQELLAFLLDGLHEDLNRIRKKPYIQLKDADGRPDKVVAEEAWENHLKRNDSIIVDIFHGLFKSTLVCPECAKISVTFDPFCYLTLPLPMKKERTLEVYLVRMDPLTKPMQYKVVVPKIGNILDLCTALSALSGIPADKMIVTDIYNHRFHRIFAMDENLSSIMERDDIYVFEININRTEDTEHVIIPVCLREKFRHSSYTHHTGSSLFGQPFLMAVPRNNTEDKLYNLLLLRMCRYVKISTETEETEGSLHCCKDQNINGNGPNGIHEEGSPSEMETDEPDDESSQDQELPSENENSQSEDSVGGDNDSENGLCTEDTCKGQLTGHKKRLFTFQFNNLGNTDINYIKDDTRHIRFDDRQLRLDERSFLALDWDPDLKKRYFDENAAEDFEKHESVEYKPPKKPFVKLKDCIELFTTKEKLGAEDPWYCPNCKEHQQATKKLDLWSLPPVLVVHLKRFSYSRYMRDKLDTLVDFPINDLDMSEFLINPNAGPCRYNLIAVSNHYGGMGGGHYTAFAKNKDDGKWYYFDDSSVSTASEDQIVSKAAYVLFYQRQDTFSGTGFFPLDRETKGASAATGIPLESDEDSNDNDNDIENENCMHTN
# How it was run: as §1
# [10] = molecular target: USP16 (UniProt Q9Y5T5)
# How it was run: as §1
# Chain of USP16 (Q9Y5T5 whole entry, looked up): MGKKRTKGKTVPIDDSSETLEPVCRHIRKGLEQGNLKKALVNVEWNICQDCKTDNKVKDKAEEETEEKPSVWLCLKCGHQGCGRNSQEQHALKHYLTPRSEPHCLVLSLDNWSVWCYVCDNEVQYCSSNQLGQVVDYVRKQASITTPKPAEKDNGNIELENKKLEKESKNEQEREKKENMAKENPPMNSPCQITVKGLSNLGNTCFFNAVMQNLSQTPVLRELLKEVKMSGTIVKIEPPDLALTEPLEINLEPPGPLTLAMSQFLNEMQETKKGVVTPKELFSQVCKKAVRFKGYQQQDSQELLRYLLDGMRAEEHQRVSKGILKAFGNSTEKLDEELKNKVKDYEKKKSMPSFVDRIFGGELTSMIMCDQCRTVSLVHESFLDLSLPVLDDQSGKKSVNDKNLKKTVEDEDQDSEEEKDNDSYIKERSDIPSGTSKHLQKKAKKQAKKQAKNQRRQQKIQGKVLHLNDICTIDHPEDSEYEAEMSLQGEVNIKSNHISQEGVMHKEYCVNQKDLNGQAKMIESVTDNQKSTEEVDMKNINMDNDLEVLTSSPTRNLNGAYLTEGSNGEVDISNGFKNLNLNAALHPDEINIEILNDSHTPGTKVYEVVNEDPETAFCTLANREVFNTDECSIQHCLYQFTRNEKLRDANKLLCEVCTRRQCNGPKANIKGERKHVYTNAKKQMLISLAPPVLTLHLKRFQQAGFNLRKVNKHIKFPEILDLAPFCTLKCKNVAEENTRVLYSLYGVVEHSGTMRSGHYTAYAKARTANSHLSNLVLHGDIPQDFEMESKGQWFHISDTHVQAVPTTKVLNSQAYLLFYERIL
# Chain of UCHL1 (P09936 whole entry, looked up): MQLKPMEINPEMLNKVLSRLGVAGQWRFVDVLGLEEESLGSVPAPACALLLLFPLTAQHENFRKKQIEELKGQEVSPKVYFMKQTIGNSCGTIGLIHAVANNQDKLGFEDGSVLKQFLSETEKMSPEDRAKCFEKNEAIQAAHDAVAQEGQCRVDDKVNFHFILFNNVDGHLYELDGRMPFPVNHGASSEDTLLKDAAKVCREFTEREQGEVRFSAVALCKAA
# Chain of USP10 (Q14694 whole entry): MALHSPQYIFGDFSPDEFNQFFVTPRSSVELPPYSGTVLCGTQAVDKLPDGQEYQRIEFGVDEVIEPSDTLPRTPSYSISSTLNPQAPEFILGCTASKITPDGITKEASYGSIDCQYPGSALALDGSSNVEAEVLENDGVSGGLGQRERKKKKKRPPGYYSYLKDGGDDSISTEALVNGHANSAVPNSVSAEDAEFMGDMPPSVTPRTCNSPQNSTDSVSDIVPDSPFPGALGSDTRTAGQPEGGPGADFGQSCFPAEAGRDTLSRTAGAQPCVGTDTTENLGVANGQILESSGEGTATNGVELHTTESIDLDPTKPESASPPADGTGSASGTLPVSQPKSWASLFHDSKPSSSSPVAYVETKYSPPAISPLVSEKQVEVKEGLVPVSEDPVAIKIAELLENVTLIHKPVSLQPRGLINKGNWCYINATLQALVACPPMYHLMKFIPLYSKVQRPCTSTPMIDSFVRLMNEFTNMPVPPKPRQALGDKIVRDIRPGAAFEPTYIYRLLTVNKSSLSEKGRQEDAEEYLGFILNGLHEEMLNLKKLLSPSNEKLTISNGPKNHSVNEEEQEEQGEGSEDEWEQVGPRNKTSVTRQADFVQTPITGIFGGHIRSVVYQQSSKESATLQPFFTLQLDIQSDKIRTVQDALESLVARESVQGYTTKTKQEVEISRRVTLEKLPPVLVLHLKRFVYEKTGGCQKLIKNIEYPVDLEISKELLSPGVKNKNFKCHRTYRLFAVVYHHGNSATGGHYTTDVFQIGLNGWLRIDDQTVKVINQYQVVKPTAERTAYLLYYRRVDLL
structure (smiles),measurement,setting,value
CC(NC(=O)CCl)c1ccc2[nH]ncc2c1 (stereo not given),log2 ratio of Biotin-Ahx-Ub-VS probe labelling,[1],-0.241
same,log2 ratio of Biotin-Ahx-Ub-VS probe labelling,[2],-1.52 (active)
same,log2 ratio of Biotin-Ahx-Ub-VS probe labelling,[3],-0.0557
same,log2 ratio of Biotin-Ahx-Ub-VS probe labelling,[4],-0.245
same,log2 ratio of Biotin-Ahx-Ub-VS probe labelling,[5],-1.1 (active)
same,log2 ratio of Biotin-Ahx-Ub-VS probe labelling,[6],0.289
same,log2 ratio of Biotin-Ahx-Ub-VS probe labelling,[7],-0.328
same,log2 ratio of Biotin-Ahx-Ub-VS probe labelling,[8],-0.179
same,log2 ratio of Biotin-Ahx-Ub-VS probe labelling,[9],-0.271
same,log2 ratio of Biotin-Ahx-Ub-VS probe labelling,[10],-0.601

# Source: the supplement of paper PMC11732987, “Enantioselective OTUD7B fragment discovery through chemoproteomics screening and high-throughput optimisation” (Communications Chemistry, 2025)
